Consider 15 compounds from PubChem BioAssay.

Calls of active or inactive are those of the source.

The target of one test is Albumin (Bos taurus) (UniProt P02769). Briefly: compounds binding labelled BSA control protein – biochemical, small-molecule microarray, Alexa647 label, 635/667 nm fluorescence, artefact control for SMM control protein annotation, profiling panel (AID 1118).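 Further: score merges 667 nm emission intensity and signal-to-noise per printed compound spot.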 The settings on record: BSA-A647 binding, fluorescence 635 nm, higher = more signal.
Chain of Albumin (Bos taurus) (P02769 whole entry, looked up): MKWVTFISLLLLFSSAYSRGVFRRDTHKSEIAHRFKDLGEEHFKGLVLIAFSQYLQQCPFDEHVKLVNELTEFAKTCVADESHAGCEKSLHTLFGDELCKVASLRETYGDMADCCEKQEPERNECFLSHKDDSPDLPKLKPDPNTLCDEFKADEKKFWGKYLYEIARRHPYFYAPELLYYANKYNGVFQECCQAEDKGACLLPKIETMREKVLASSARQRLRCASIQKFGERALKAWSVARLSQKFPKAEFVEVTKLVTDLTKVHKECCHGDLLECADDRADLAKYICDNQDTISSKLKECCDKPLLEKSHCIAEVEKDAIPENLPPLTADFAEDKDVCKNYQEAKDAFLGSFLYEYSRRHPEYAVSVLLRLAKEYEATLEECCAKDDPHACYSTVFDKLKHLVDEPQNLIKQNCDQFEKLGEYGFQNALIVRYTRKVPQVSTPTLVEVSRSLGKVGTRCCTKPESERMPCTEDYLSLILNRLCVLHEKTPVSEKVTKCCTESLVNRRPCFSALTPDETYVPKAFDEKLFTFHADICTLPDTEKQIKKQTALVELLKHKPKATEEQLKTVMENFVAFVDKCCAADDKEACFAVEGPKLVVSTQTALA
Test [1] can be described thus: probe aXIP binding to arrayed compounds – biochemical, NeuroSMM set, 635/667 nm fluorescence, primary screen (AID 1119).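 Further: probe is the protein aXip251-270 applied at 1 µg/mL to compound-printed slides; binding of probe to printed compounds measured as 667 nm fluorescence plus signal to noise.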 The settings on record: small-molecule microarray, higher = more signal, called active from +8 up or from −8 down.
A short description of test [2]: probe aNOTCH3 binding on compound microarray – biochemical, small-molecule microarray, 635/667 nm fluorescence, primary screen (AID 1120).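 Further: probe is a biotin-tagged antibody raised against NOTCH3 rather than NOTCH3 protein; score merges spot fluorescence near 667 nm with spot signal to noise.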 As to conditions: higher = more signal.
Test [3] in a line: probe aNOTCH2 binding on compound microarray – biochemical, small-molecule microarray, 635/667 nm fluorescence, primary screen (AID 1121).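 Further: score merges feature fluorescence read at 667 nm with its signal to noise.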 As to conditions: higher = more signal.
Test [4] addresses Carbonic anhydrase 2 (Homo sapiens) (UniProt P00918). Briefly: compounds binding carbonic anhydrase 2 – biochemical, small-molecule microarray, Alexa647-labelled CAII, profiling panel (AID 1122). As to conditions: CAII-A647 binding fluorescence, higher = more signal.
Test [5] in a line: COS7 lysate on small-molecule microarray, probe aHis, 635 nm (AID 1123).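 Further: z-score combines 667nm fluorescence intensity with signal-to-noise per printed compound spot.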 As to conditions: COS7 cell lysate, fluorescence, higher = more signal.
The nature of test [6]: probe aLAP1 signal on lysate-treated microarray – cell lysate, small-molecule microarray, COS7 lysate, primary screen (AID 1124).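 Further: lysate comes from COS7 cells expressing LAP1 and is applied at 0.3 µg/mL; score merges spot fluorescence near 667 nm with signal-to-noise over triplicate slides.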 As to conditions: probe aLAP1, fluorescence, higher = more signal.
The next test relates to Sam68 (KHDRBS1). Briefly: compounds binding KHDRBS1 protein – biochemical, small-molecule microarray, 635 nm fluorescence, primary screen (AID 1125).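 Further: score merges 667 nm channel intensity with signal to noise over triplicate slides.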 As to conditions: higher = more signal.
For test [7], the system named is Chordin-like protein 2 (CHRDL2). Nature of the test: compounds binding chordin-like 2 – biochemical, small-molecule microarray, 635 nm fluorescence, primary screen (AID 1126).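 Further: printed compound slides probed with Chrdl2 protein at 4 µg/mL for 1 h at 4 C; score merges 667 nm emission intensity with signal to noise over three replicate slides.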 As to conditions: fluorescence 635 nm, higher = more signal.
In test [8] the target is Concanavalin-A (Canavalia ensiformis) (UniProt P02866). Briefly: compounds binding concanavalin A lectin – biochemical, small-molecule microarray, Alexa647 label, 635 nm, artefact control for SMM control protein annotation, primary screen (AID 1127).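 Further: z combines 667 nm emission intensity with signal-to-noise across three replicate slides.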 As to conditions: ConA-A647 binding fluorescence, higher = more signal.
Chain of Concanavalin-A (Canavalia ensiformis) (P02866 whole entry, looked up): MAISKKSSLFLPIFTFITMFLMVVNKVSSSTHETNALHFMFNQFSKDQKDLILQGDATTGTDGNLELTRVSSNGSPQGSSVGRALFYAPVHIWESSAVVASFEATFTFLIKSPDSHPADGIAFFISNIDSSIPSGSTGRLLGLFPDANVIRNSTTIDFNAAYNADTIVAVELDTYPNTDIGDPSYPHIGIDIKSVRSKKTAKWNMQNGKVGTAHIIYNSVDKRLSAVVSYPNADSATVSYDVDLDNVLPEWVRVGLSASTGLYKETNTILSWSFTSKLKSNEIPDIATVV

For the compound `CC(C)[C@H]1NC(=O)[C@@]23C(=O)N[C@@H](Cc4ccccc4)C2[C@H](C)[C@@]2(C)O[C@H]2C3/C=C/C/C=C\CNC(=O)[C@H](Cc2ccccc2)NC1=O` (stereo not given in full), the composite z-score was 0.347 in the test with Albumin (Bos taurus); 0.204 in [2]; -0.19 in [3]; 0.318 in test [4]; 0.836 in test [5]; 0.582 in test [6]. Further, the composite z-score worked out at 1.29 in the test on Sam68 (KHDRBS1), 0.908 in test [7] and 0.273 in [8]. In addition, the composite Z-score in test [1] was 0.167 (inactive).
Consider `C=C(C)C1CCC(C(O)C2C=CC3C(=O)N(C)C(=O)C3N2Nc2cc(OC)c(OC)c(OC)c2)CC1` (stereo not given), for which the composite z-score is 0.941 with Albumin (Bos taurus); 0.263 in [2]; -0.0598 in test [3]; 0.703 in test [4]; 1.46 in test [5]; 0.0507 in test [6]. The composite z-score with Sam68 (KHDRBS1) was found to be 1.29; in test [7] it was 0.464; in test [8] it was 0.974. In addition, the composite Z-score in test [1] is -0.0192 (inactive).
Take `CC(C)CNC(=O)[C@@]1(C)c2ccccc2C(=O)N(Cc2cc(C(F)(F)F)cc(C(F)(F)F)c2)[C@H]1c1ccc(CO)cc1`: the composite z-score with Albumin (Bos taurus) was 0.184; in test [2], -0.242; in test [3], -0.111; in [4], 0.72; in test [5] it was 0.79; in test [6], -0.205. For the same compound, the composite z-score was 0.108 with Sam68 (KHDRBS1), -0.307 in test [7] and 0.0758 in test [8]. Also, in test [1], the composite Z-score is 0.635 (inactive).
As to `COCCOC(=O)N1C(=O)[C@@]2(c3cc(C#CCCO)ccc31)[C@H](C(=O)N1CCCCCCC1)[C@H]1C(=O)O[C@H](c3ccccc3)[C@H](c3ccccc3)N1[C@@H]2c1ccccc1OCCO`, the composite z-score with Albumin (Bos taurus) worked out at 0.951; in test [2], 1.46; in test [3] it was 0.662; in test [4], 0.599; in test [5], 2.89; in test [6] it was 0.359. For the same compound, the composite z-score in the test on Sam68 (KHDRBS1) was 1.32; in test [7], 1.14; in [8] it was 1.09. The composite Z-score in test [1] was 3.51 (inactive).
As for `CC=CC(O)C1C=CC2C(=O)NC(=O)C2N1Nc1ccccn1` (stereo not given), the composite z-score was 0.456 in the test with Albumin (Bos taurus); -0.0362 in test [2]; -0.112 in test [3]; 0.463 in [4]; 0.717 in [5]; 0.654 in [6]. The figures for the composite z-score (with Sam68 (KHDRBS1); in test [7]; in [8]) were 0.463, 1.04 and 0.855, respectively. The composite Z-score in test [1] was 0.289 (inactive).
Take `C=C(CCCC)C(=O)CC[C@H](OC(=O)c1ccccc1-c1ccccc1C(=O)O)c1ccccc1OCCO`: the composite z-score with Albumin (Bos taurus) was 0.0147; in test [2], -0.104; in test [3] it was -0.189; in [4] it was 0.693; in [5] it was 0.043; in [6], 0.61. In addition, the composite z-score with Sam68 (KHDRBS1) was 0.203; in test [7], 0.277; in [8] it was -0.496. The composite Z-score in test [1] is -0.104 (inactive).
As for `O=C1N[C@@H](Cc2ccccc2)C(=O)N2[C@@H]1C[C@@H](C(=O)O)[C@H]2c1ccc(O)cc1`, the composite z-score with Albumin (Bos taurus) worked out at 0.145; in [2], 0.428; in test [3], 0.0712; in [4], 0.757; in test [5], 1.33; in [6], 0.341. The figures for the composite z-score (with Sam68 (KHDRBS1); in [7]; in test [8]) were 0.754, 1.1 and 1.01, respectively. In addition, in test [1], the composite Z-score is 0.84 (inactive).
As for `CC(C)C[C@@H]1NC(=O)CNC(=O)[C@@]23C(=O)N[C@@H](Cc4ccccc4)C2[C@H](C)[C@@]2(C)O[C@H]2C3/C=C/C/C=C\CNC1=O` (stereo not given in full), the composite z-score with Albumin (Bos taurus) is -0.007; in test [2], 0.0026; in test [3], -0.102; in [4], 0.461; in [5] it was 0.718; in [6], 0.461. Besides, the values for the composite z-score (in the test on Sam68 (KHDRBS1); in test [7]; in test [8]) were 1.29, 0.764 and -0.404, respectively. Also, the composite Z-score in [1] is 0.692 (inactive).
In the case of `Cc1ccc(S[C@]2(C(=O)NC(C)C)CC(=O)N(C(C)C)[C@@H]2c2ccc(CO)cc2I)cc1`, the composite z-score with Albumin (Bos taurus) is 0.41; in test [2] it was -0.0647; in [3] it was -0.0686; in test [4], 0.326; in test [5] it was 1.32; in test [6], 0.366. Moreover, the figures for the composite z-score (with Sam68 (KHDRBS1); in test [7]; in [8]) were 1.12, -0.598 and -0.0097, respectively. For the same compound, the composite Z-score in test [1] is -0.283 (inactive).
`COCCOC(=O)N1C(=O)[C@@]2(c3cc(C#CCC(C(=O)OC)C(=O)OC)ccc31)[C@H](C(=O)NC[C@H](O)c1ccccc1)[C@H]1C(=O)O[C@H](c3ccccc3)[C@H](c3ccccc3)N1[C@@H]2c1ccc(OCCO)cc1`: the composite z-score with Albumin (Bos taurus) was 0.45; in [2], 0.0899; in [3], -0.099; in test [4], 0.521; in test [5] it was 1.66; in test [6], 0.257. Further, the composite z-score with Sam68 (KHDRBS1) came to 1.3; in test [7], 1.13; in test [8] it was 1.14. In addition, in test [1], the composite Z-score was 1.02 (inactive).
For the compound `COc1ccc([Si](C)(C)[C@@H]2[C@@H](CCn3cc([C@H](O)c4ccccc4)nn3)O[C@]3(C(=O)N(Cc4cccc(N5C(=O)c6cccc7cccc5c67)c4)c4ccccc43)[C@H]2C)cc1`, the composite z-score is 0.371 with Albumin (Bos taurus); -0.157 in [2]; -0.155 in test [3]; 0.405 in test [4]; 0.992 in test [5]; -0.64 in test [6]. The values for the composite z-score (in the test with Sam68 (KHDRBS1); in test [7]; in test [8]) were 0.173, -1.09 and 0.234, respectively. For the same compound, the composite Z-score in test [1] is 0.0425 (inactive).
Turning to `COC(=O)c1c2oc(c1C(=O)OC)C(=O)N1CCC[C@H]1Cn1nncc1CN(Cc1ccccc1)C(=O)N[C@H](CO)CC2`, the composite z-score was 0.333 in the test with Albumin (Bos taurus); -0.134 in [2]; -0.164 in test [3]; 0.75 in [4]; 0.214 in test [5]; 0.832 in test [6]. The composite z-score was 0.626 with Sam68 (KHDRBS1), -0.581 in [7] and 0.125 in test [8]. The composite Z-score in [1] was 0.316 (inactive).
For the compound `O=C1O[C@H](c2ccccc2)[C@H](c2ccccc2)N2[C@H]1[C@@H](C(=O)N1CCCCCCC1)[C@]1(C(=O)Nc3ccc(C#CC4(O)CCCCCC4)cc31)[C@H]2c1ccccc1OCCO`, the composite z-score came out at 0.573 with Albumin (Bos taurus); 2.18 in [2]; 1.13 in test [3]; 1.02 in [4]; 5.1 in test [5]; 1.42 in [6]. Moreover, the composite z-score turned out to be 1.34 with Sam68 (KHDRBS1), 1.73 in test [7] and 0.952 in test [8]. The composite Z-score in [1] is 9.08 (active).
`COc1ccc([Si](C)(C)[C@H]2[C@H](CC(=O)N3Cc4ccccc4C[C@H]3CO)O[C@@]3(C(=O)N(Cc4ccc(N5C(=O)c6cccc7cccc5c67)cc4)c4ccccc43)[C@@H]2C)cc1`: the composite z-score with Albumin (Bos taurus) is 0.502; in test [2], -0.0647; in test [3], -0.207; in [4] it was 0.376; in [5], 0.822; in test [6], 0.295. The composite z-score is 1.3 in the test with Sam68 (KHDRBS1), 1.13 in [7] and 1.08 in [8]. Further, the composite Z-score in [1] is 0.858 (inactive).
Take `CN(C)CCCCCCNC(=O)[C@@H]1C[C@@H]2C(=O)N[C@@H](CCCCN)C(=O)N2[C@@H]1c1ccc(O)cc1`: the composite z-score with Albumin (Bos taurus) stood at 0.73; in test [2], 2.14; in test [3] it was 0.999; in test [4], 0.74; in test [5], 3.41; in [6], 0.611. The composite z-score in the test on Sam68 (KHDRBS1) amounted to 1.32; in [7] it was 1.36; in [8], 1.24. Also, the composite Z-score in [1] is 3.97 (inactive).
